From ChEMBL document CHEMBL3988442, “University of Dundee, Small-Polar-MMV Screening Library” (2021) come the findings set out here.

The test addresses T1, Aspartate--tRNA(Asp/Asn) ligase (Mycobacterium tuberculosis (strain ATCC 25618 / H37Rv)) (UniProt P9WFW3).
T1 sequence (whole entry): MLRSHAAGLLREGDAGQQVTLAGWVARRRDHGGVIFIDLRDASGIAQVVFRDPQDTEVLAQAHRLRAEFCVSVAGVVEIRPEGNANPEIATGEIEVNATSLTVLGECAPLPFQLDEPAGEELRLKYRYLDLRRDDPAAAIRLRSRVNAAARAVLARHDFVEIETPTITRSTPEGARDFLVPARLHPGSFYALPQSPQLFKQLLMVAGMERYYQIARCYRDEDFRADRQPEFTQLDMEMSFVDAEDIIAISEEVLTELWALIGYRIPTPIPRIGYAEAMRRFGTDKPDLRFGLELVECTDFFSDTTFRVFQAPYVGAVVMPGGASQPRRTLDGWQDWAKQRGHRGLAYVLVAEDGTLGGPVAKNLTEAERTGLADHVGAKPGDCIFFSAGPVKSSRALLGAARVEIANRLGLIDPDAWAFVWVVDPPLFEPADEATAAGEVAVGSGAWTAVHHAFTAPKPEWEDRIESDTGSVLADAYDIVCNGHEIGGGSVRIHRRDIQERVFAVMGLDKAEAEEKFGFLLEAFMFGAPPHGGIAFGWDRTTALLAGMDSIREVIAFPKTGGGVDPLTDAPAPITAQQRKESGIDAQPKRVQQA
The test is described as follows: Assay for Asp RNA synthetase-1 from Mycobacterium tuberculosis. It is filed as functional. Set-up: scale not given: in the data most compounds retested in dose-response had high values. The conditions noted are these: 30 µM.
`c1cn(Cc2nnc(C3CCN(C4CCOCC4)CC3)n2C2CC2)cn1`: the Percent Effect is -3.53%.
For `c1cnn(CC2CCCCN2c2ncnc3sccc23)c1` (stereo not given) the value was 2.59%; for `CN(C)CCn1c(=O)oc2ccc(NC(=O)c3cc(Cl)c[nH]3)cc21`, 5.07%; for `COCc1nc(CN2CCC3(CCCO3)CCC2=O)no1` (stereo not given), -3.94%.
Turning to `O=C(NCCCn1cccn1)N1CCCC1c1ccncc1` (stereo not given), the Percent Effect was -0.931%.
Next, `O=c1oc(-c2cccs2)nn1CC(O)c1ccccc1` (stereo not given): 1.71%.
As to `CN(CCO)Cc1nnc(C2CCN(C(=O)c3cccnc3)CC2)n1C`, the Percent Effect is -0.977%.
Next, `CC(C)(C)OC(=O)NC(C)(C)c1noc(CN2CCCCC2)n1`: -0.448%; `O=C(O)[C@]12CCCN(Cc3ccncc3)[C@@H]1CCN(c1cnccn1)C2`: 0.862%; `COc1ncccc1C(=O)N1CCC(CNC(C)=O)CC1`: 1.83%.
Next, `CCOC1CCN(C(=O)c2c(Cl)c3ccccc3n2C)CC1`: -2.01%.
For `Cc1ccc(C(=O)N2CCN(S(C)(=O)=O)CC2)cc1N1CCNC1=O` the value was -4.61%; for `CC(=O)Nc1c(C)cnn1Cc1cc(F)ccc1F`, 2.1%; for `CC(Sc1nnnn1C1CCOCC1)C(=O)NC1CCCCC1` (stereo not given), 1.09%.
Turning to `Cc1cc(F)ccc1OC1(C(=O)O)CCN(Cc2ccncc2)CC1`, the Percent Effect was -3.25%.
Next, `COC1CCCN(C(=O)Nc2nc(C)n(C)n2)C1` (stereo not given): -3.53%.
Next, `Cc1ccc(CNC(=O)N(Cc2ccccc2F)C2CC2)cn1`: -0.931%.
For `O=C(NCC(F)(F)F)NC1CCCc2c1cnn2CCO` (stereo not given) the value was -1.62%.
Consider `CCS(=O)(=O)c1ccc(N2CCC(NC(C)=O)CC2)cc1`, for which the Percent Effect was 1.78%.
Consider `Cc1cc(CN(C)C2CCCN(c3cccnn3)C2)on1` (stereo not given), for which the Percent Effect came out at 0.172%.
For `CCN(CC1CN(CCc2ccccn2)CCO1)c1cccnn1` (stereo not given) the value was -1%.
For `O=C(CCNS(=O)(=O)c1ccc2c(c1)CCCC2)NCc1ccoc1` the value was 0.701%; for `O=C(NCCN1CCOCC1)NCc1ncc(-c2ccccc2)o1`, 1.62%.
Next, `COc1ccc(F)c(CN2CCC3(CCC(=O)N(CC(N)=O)C3)CC2)c1`: -3.94%; `COc1ncccc1NC(=O)N1CCC(CNC(C)=O)CC1`: -1.39%.
Regarding `COc1ccccc1CN(C)c1nccc(-c2cn(C)nc2C)n1`, the Percent Effect was -1.34%.
Next, `CC(C)CN1CCc2[nH]cnc2C12CCN(C(=O)c1cccnc1)CC2`: 1.3%; `Cc1nn(CCO)c(C)c1CNC1CCc2c(Cl)cccc21` (stereo not given): 0.54%.
Next, `CN(CCNC(=O)N1CCN(Cc2ccon2)CC1)c1ccccc1`: 2.1%; `O=C(C1CC(=O)N(C2CCCC2)C1)N1CCN(CCn2cccc2)CC1` (stereo not given): -2.4%.
Next, `CCCC(NC(=O)c1ccc(OC)cc1F)c1nnn[nH]1` (stereo not given): -1.41%.
For the compound `O=C(O)c1ccn(-c2ccccc2NS(=O)(=O)c2ccccc2)n1`, the Percent Effect amounted to 1.9%.
For `CCSCCC(=O)Nc1ncn(Cc2cccnc2)n1` the value was -2.31%; for `Cc1c[nH]c(CN(C)C(=O)c2cccc(CCC(C)(C)O)c2)n1`, -1%; for `CCC(C(=O)NCc1ccncc1)N(c1cccc(C)c1)S(C)(=O)=O` (stereo not given), -1.51%.
Next, `CC(O)CN1CCN(C(=O)c2cnn(-c3ccccc3F)c2)CC1` (stereo not given): -2.52%; `Cc1nccn1CCC1CCCCN1Cc1ccc(N(C)C)nc1` (stereo not given): 2.17%.
For `CSC(C)(C)CNC(=O)NCCC1CCN(C)CC1` the value was -1.57%; for `CCN1CC2(CCN(CCOCCO)CC2)CC(c2ccccc2)C1=O` (stereo not given), -2.77%.
For `CCc1ncc(C(=O)NCCNC(=O)Cc2ccc(F)cc2)s1`, the Percent Effect is -2.42%.
